From PubChem BioAssay
For some assays here: Entries with a potency or affinity are not part of this list. The source made the active and inactive calls. Unless noted, how the calls were made is not given here.

Assays:
[1] = antimalarial activity against Dd2 strain (AID 2302;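 active means growth inhibition above 50% at the single 2 µM test dose, taken to imply half-maximal potency below 2 µM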;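 further: 0% = DMSO untreated growth and 100% = chloroquine plus artemisinin killed control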); settings: P. falciparum Dd2 in RBCs, LDH growth readout, 72 h; at 2 µM; active compounds read high
[2] = human hepatoma cell viability loss – ATP luminescence, cytotoxicity control for P. falciparum antimalarial project, primary screen (AID 2303;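 active means inhibition above 50%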;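 further: 0% = DMSO wells and 100% = digitonin-killed cells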); settings: HepG2 viability, 24-48 h, at 10 µM, active compounds read high
[3] = biological target: L-lactate dehydrogenase (Plasmodium falciparum (isolate CDC / Honduras)) (UniProt Q27743); assay: PfLDH activity inhibition – cell lysate, 3D7 strain, counter-screen for P. falciparum growth inhibition project (AID 2304);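 further: 0% = vehicle and 100% = reference inhibitor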; settings: P. falciparum 3D7 crude extract, LDH APAD/NBT absorbance; at 2 µM; active compounds read high
Sequence of L-lactate dehydrogenase (Plasmodium falciparum (isolate CDC / Honduras)) (Q27743 whole entry, looked up): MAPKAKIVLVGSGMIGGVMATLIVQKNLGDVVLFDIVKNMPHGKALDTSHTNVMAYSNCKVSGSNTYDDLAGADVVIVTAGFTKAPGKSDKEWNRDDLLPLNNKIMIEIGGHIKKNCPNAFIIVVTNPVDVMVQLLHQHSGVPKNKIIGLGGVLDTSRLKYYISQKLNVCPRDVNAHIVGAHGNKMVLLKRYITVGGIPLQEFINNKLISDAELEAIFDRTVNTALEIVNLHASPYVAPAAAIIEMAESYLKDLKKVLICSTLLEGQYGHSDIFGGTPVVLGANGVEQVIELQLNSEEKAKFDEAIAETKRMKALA

[4] = inhibition of 3D7 malaria parasite growth – strain 3D7 (AID 2306);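 further: 0% = DMSO wells and 100% = chloroquine plus artemisinin control wells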; settings: P. falciparum 3D7 erythrocytic growth, LDH absorbance, 72 h; at 2 µM; active compounds read high
[5] = biological target: Calcium-dependent protein kinase 1 (Plasmodium falciparum (isolate 3D7)) (UniProt P62344); assay: PfCDPK1 kinase inhibitors, biochemical, TCAMS library (AID 1159585; cut-off not given, nearly all actives have IC50 up to about 0.98 µM;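 further: inhibitors leave more ATP so luminescence rises with inhibition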); settings: recombinant PfCDPK1, Kinase-Glo ATP depletion luminescence
Sequence of Calcium-dependent protein kinase 1 (Plasmodium falciparum (isolate 3D7)) (P62344 whole entry, looked up): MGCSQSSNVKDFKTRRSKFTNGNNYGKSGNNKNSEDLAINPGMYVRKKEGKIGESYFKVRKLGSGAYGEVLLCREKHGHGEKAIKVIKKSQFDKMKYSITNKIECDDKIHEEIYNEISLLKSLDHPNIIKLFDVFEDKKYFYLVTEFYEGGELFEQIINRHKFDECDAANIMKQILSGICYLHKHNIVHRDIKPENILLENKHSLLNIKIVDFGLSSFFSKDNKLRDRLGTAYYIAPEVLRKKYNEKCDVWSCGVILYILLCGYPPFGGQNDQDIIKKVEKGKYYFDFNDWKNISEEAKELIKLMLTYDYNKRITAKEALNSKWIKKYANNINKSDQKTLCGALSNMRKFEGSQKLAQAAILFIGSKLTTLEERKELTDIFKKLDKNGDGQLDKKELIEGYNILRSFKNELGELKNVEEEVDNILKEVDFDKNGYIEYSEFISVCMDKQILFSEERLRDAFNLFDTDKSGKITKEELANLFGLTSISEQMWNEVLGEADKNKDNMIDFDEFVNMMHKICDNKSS

[6] = biological target: Plasmodium falciparum protein kinase 6 (PK6, PF3D7_1337100) (UniProt Q8IDW1); assay: PfPK6 kinase inhibitors, biochemical, TCAMS library (AID 1159586); settings: recombinant PfPK6, Kinase-Glo ATP depletion luminescence
Sequence of Plasmodium falciparum protein kinase 6 (PK6, PF3D7_1337100) (Q8IDW1 1-305): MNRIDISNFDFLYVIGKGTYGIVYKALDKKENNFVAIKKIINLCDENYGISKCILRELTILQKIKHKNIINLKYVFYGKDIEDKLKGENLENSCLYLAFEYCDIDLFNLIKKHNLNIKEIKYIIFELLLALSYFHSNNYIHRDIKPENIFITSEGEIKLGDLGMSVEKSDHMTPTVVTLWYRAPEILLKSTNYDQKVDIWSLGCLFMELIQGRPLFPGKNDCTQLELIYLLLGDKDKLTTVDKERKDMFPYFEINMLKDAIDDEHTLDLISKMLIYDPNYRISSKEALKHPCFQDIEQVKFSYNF

[7] = biological target: Protein kinase 7 (PK7), Plasmodium falciparum 3D7 (PF3D7_0213400) (UniProt Q7YTF7); assay: inhibition of Plasmodium PK7 catalytic activity – biochemical, TCAMS antimalarial set, Kinase-Glo luminescence (AID 1159587); settings: recombinant PfPK7, Kinase-Glo ATP depletion luminescence
Sequence of Protein kinase 7 (PK7), Plasmodium falciparum 3D7 (PF3D7_0213400) (Q7YTF7 1-343): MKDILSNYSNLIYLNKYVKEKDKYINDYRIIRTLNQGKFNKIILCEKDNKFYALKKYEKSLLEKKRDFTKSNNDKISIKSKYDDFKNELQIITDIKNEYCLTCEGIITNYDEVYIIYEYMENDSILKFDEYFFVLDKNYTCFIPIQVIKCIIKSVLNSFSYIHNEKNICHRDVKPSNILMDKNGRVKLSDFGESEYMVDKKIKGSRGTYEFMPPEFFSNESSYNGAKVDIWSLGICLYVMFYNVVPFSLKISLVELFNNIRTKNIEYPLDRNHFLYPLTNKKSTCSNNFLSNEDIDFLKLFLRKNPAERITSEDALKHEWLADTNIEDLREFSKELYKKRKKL

[8] = biological target: Calcium-dependent protein kinase 4 (Plasmodium falciparum (isolate 3D7)) (UniProt Q8IBS5); assay: PfCDPK4 kinase inhibitors, biochemical, TCAMS library (AID 1159588; cut-off not given, nearly all actives have IC50 up to about 0.91 µM); settings: recombinant PfCDPK4, Kinase-Glo ATP depletion luminescence
Sequence of Calcium-dependent protein kinase 4 (Plasmodium falciparum (isolate 3D7)) (Q8IBS5 whole entry, looked up): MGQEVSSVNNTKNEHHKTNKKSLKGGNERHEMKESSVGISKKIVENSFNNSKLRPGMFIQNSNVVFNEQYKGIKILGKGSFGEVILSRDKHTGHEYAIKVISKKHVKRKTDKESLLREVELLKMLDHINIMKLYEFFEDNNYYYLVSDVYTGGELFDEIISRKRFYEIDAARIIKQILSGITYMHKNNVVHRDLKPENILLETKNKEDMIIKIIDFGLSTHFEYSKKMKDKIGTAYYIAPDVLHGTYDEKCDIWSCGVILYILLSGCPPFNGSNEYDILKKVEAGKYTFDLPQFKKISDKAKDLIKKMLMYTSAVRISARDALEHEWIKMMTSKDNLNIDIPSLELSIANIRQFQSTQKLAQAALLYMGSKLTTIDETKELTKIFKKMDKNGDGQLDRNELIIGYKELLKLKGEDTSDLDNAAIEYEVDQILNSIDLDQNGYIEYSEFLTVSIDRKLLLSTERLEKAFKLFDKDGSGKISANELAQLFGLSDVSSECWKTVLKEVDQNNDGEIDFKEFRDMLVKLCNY

O=C(Nc1cccc(C(F)(F)F)c1)c1ccc(S(=O)(=O)NCC2CCN(CC3CCCCC3)CC2)cc1
inactive: growth inhibition [1] 49% | inhibition [2] 24% | inhibition [3] -4% | outcome [5] | outcome [6] | outcome [7] | outcome [8]
active: growth inhibition [4] 100%

Cc1cc(N2CCCC2)nc(Nc2ccc(NC(=O)c3ccccc3C)cc2)n1
active: growth inhibition [4] 100%
inactive: growth inhibition [1] 40% | inhibition [2] 22% | inhibition [3] 2% | outcome [5] | outcome [6] | outcome [7] | outcome [8]

O=S(=O)(NCCN1CCCC1)c1cccc(-c2cccc(CNCc3ccc(F)cc3)c2)c1
active: growth inhibition [1] 73% | growth inhibition [4] 99%
inactive: inhibition [2] 41% | inhibition [3] 4% | outcome [5] | outcome [6] | outcome [7] | outcome [8]

N=c1n(Cc2ccccc2)c2ccccc2n1CC(O)c1ccc(Cl)cc1 (stereo not given)
inactive: inhibition [2] 26% | inhibition [3] -1% | outcome [5] | outcome [6] | outcome [7] | outcome [8]
active: growth inhibition [1] 75% | growth inhibition [4] 96%

O=C(Nc1cccc(C(F)(F)F)c1)NC1CCN(c2ccnc3ccccc23)CC1
active: growth inhibition [4] 101%
inactive: growth inhibition [1] 43% | inhibition [2] 23% | inhibition [3] -1% | outcome [5] | outcome [6] | outcome [7] | outcome [8]

O=S(=O)(c1cccc(C(F)(F)F)c1)N1CCC(CO)(Cc2cccc(C(F)(F)F)c2)CC1
active: growth inhibition [1] 79% | growth inhibition [4] 100%
inactive: inhibition [2] 3% | inhibition [3] 0% | outcome [5] | outcome [6] | outcome [7] | outcome [8]

Cc1cc(C(=O)NCc2ccc(-c3c(C)noc3C)cc2)n(-c2ccc(Cl)cc2)n1
inactive: inhibition [2] -1% | inhibition [3] 3% | outcome [5] | outcome [6] | outcome [7] | outcome [8]
active: growth inhibition [1] 98% | growth inhibition [4] 100%

O=C(Nc1nc2cc(S(=O)(=O)NCCCN3CCOCC3)ccc2n1CCCn1ccnc1)c1ccc(Cl)cc1
active: growth inhibition [4] 95%
inactive: growth inhibition [1] -6% | inhibition [2] -27% | inhibition [3] -1% | outcome [5] | outcome [6] | outcome [7] | outcome [8]

N#Cc1cccc(C(=O)NC2CCN(CCCCCNC(=O)/C=C/c3ccc(Cl)c(Cl)c3)CC2)c1
active: growth inhibition [4] 103%
inactive: growth inhibition [1] -1% | inhibition [2] 11% | inhibition [3] -9% | outcome [5] | outcome [6] | outcome [7] | outcome [8]

O=C(Nc1ccccc1O)C1CCN(c2ncnc3cc(-c4ccc(F)cc4)sc23)CC1
active: growth inhibition [1] 94% | growth inhibition [4] 97%
inactive: inhibition [2] 10% | inhibition [3] 4% | outcome [5] | outcome [6] | outcome [7] | outcome [8]

CCn1c(C)cc(C=C2SC(=Nc3ccccc3)NC2=O)c1C
active: growth inhibition [1] 87% | growth inhibition [4] 90%
inactive: inhibition [2] 27% | inhibition [3] 3% | outcome [5] | outcome [6] | outcome [7] | outcome [8]

CCCC(=O)Nc1ccc(Cl)c(NC(=O)COc2cc(C)ccc2C(C)C)c1
inactive: inhibition [2] 2% | inhibition [3] 0% | outcome [5] | outcome [6] | outcome [7] | outcome [8]
active: growth inhibition [1] 67% | growth inhibition [4] 87%

COc1cccc(NC(=O)c2cc(C(=O)Nc3cccc(OC)c3)cc([N+](=O)[O-])c2)c1
active: growth inhibition [1] 61% | growth inhibition [4] 99%
inactive: inhibition [2] 1% | inhibition [3] -3% | outcome [5] | outcome [6] | outcome [7] | outcome [8]

COc1ccc(NC(=O)C2c3ccccc3C(=O)N(C3CCCC3)C2c2cccs2)c(OC)c1 (stereo not given)
active: growth inhibition [1] 54% | growth inhibition [4] 84%
inactive: inhibition [2] 3% | inhibition [3] 4% | outcome [5] | outcome [6] | outcome [7] | outcome [8]

COc1ccc(CNC2CCN(C)CC2)cc1-c1ccc(S(=O)(=O)NCC2CCCO2)s1 (stereo not given)
active: growth inhibition [4] 95%
inactive: growth inhibition [1] 18% | inhibition [2] 18% | inhibition [3] 5% | outcome [5] | outcome [6] | outcome [7] | outcome [8]

O=C(Nc1ccc(OC2CCN(Cc3ccsc3)C2)c(Cl)c1)c1cccs1 (stereo not given)
inactive: inhibition [2] -1% | inhibition [3] -5% | outcome [5] | outcome [6] | outcome [7] | outcome [8]
active: growth inhibition [1] 87% | growth inhibition [4] 91%

c1cn(CCCNc2ncc(-c3ccsc3)c(-c3nccs3)n2)cn1
inactive: inhibition [2] -11% | inhibition [3] -4% | outcome [5] | outcome [6] | outcome [7] | outcome [8]
active: growth inhibition [1] 51% | growth inhibition [4] 94%

COc1ccc2c(NN=Cc3ccccc3F)cc(C)nc2c1
inactive: growth inhibition [1] 12% | inhibition [2] 4% | inhibition [3] 2% | outcome [5] | outcome [6] | outcome [7] | outcome [8]
active: growth inhibition [4] 90%

O=C(Cc1cnc[nH]1)Nc1cccc(-c2ccc(-c3nc4ccc(C(F)(F)F)cc4[nH]3)s2)c1
active: growth inhibition [1] 99% | growth inhibition [4] 101%
inactive: inhibition [2] 5% | inhibition [3] 3% | outcome [5] | outcome [6] | outcome [7] | outcome [8]

Cc1cccc2[nH]c(-c3ccc(-c4ccc(CNCc5ccc(CN)cc5)cc4)cc3)nc12
inactive: growth inhibition [1] 46% | inhibition [2] 14% | inhibition [3] -4% | outcome [5] | outcome [6] | outcome [7] | outcome [8]
active: growth inhibition [4] 100%

CCCc1c(Cl)cc(CNCCCNc2nc3ccncc3[nH]2)cc1Cl
inactive: growth inhibition [1] -5% | inhibition [2] 23% | inhibition [3] -5% | outcome [5] | outcome [6] | outcome [7] | outcome [8]
active: growth inhibition [4] 98%

COc1ccc(S(=O)(=O)N(CCCN2CCN(C)CC2)Cc2csc(-c3ccc(CNCc4ccccc4)cc3)n2)cc1
active: growth inhibition [1] 86% | growth inhibition [4] 88%
inactive: inhibition [2] 10% | inhibition [3] 6% | outcome [5] | outcome [6] | outcome [7] | outcome [8]

COc1ccccc1C1CCN(C2CCC(NC(=O)/C=C/c3ccc(F)c(F)c3)CC2)CC1 (stereo not given)
inactive: growth inhibition [1] 9% | inhibition [2] 49% | inhibition [3] 1% | outcome [5] | outcome [6] | outcome [7] | outcome [8]
active: growth inhibition [4] 94%

CS(=O)(=O)Nc1cccc(-c2cnc3[nH]cc(-c4cc(N)cc(C(=O)O)c4)c3c2)c1
active: growth inhibition [1] 96% | growth inhibition [4] 96%
inactive: inhibition [2] 40% | inhibition [3] 0% | outcome [5] | outcome [6] | outcome [7] | outcome [8]

CC(CCCCOCCc1ccccc1)NCC(O)c1cc(Cl)c(N)c(Cl)c1 (stereo not given)
active: growth inhibition [1] 95% | growth inhibition [4] 96%
inactive: inhibition [2] -5% | inhibition [3] -1% | outcome [5] | outcome [6] | outcome [7] | outcome [8]

CCOc1cc(C)ccc1C1CCN(CCCCNC(=O)c2coc(-c3ccc(Cl)cc3)c2)CC1
active: growth inhibition [4] 92%
inactive: growth inhibition [1] 30% | inhibition [2] 34% | inhibition [3] -3% | outcome [5] | outcome [6] | outcome [7] | outcome [8]

CCOc1ccc2c(c1)C(C)(c1ccc3c(c1)C(C)CC(C)(C)N3)CC(C)(C)N2 (stereo not given)
inactive: growth inhibition [1] 3% | inhibition [2] 5% | inhibition [3] -5% | outcome [5] | outcome [6] | outcome [7] | outcome [8]
active: growth inhibition [4] 94%

CCc1cn2c3c(cc(C(=O)N[C@@H](Cc4ccccc4)[C@H](O)CNC4CC4)cc13)N(CC)S(=O)(=O)CC2
active: growth inhibition [1] 99% | growth inhibition [4] 98%
inactive: inhibition [2] 13% | inhibition [3] -3% | outcome [5] | outcome [6] | outcome [7] | outcome [8]

CCOCCCn1c(=N)c(C(=O)NCc2ccc(OC)cc2)cc2c(=O)n3cccc(C)c3nc21
active: growth inhibition [4] 99%
inactive: growth inhibition [1] 46% | inhibition [2] 24% | inhibition [3] 2% | outcome [5] | outcome [6] | outcome [7] | outcome [8]

N#Cc1c(N2CCCCCC2)nc(N)c2c(N)nc3c(c12)CC(=O)N3c1ccc(F)cc1
inactive: inhibition [2] -7% | inhibition [3] -1% | outcome [5] | outcome [6] | outcome [7] | outcome [8]
active: growth inhibition [1] 91% | growth inhibition [4] 97%

CC(C)[C@H]1C(=O)N(S(C)(=O)=O)[C@H]2CCN(C(=O)c3ccc(CN4CCCCC4)c([N+](=O)[O-])c3)[C@H]12
inactive: inhibition [2] 10% | inhibition [3] 3% | outcome [5] | outcome [6] | outcome [7] | outcome [8]
active: growth inhibition [1] 100% | growth inhibition [4] 100%

Cc1cc(-c2nc3cncc(-c4cccc(CN5CCCC5Cc5cccnc5)c4)c3n2C)nn1C (stereo not given)
inactive: inhibition [2] -7% | inhibition [3] -1% | outcome [5] | outcome [6] | outcome [7] | outcome [8]
active: growth inhibition [1] 73% | growth inhibition [4] 83%

CCCCCN1CCC(NS(=O)(=O)c2cccc(C(=O)Nc3cccc(C(F)(F)F)c3)c2)C1 (stereo not given)
active: growth inhibition [4] 86%
inactive: growth inhibition [1] 17% | inhibition [2] 25% | inhibition [3] -5% | outcome [5] | outcome [6] | outcome [7] | outcome [8]

CCN(CC)CCCC(C)Nc1cc(C)nc2cc(Cl)ccc12 (stereo not given)
inactive: growth inhibition [1] 7% | inhibition [2] 9% | inhibition [3] 5% | outcome [5] | outcome [6] | outcome [7] | outcome [8]
active: growth inhibition [4] 100%

CCCc1cc(OC)c(CC2c3cc(O)c(C)cc3CCN2C)cc1OC (stereo not given)
active: growth inhibition [1] 89% | growth inhibition [4] 99%
inactive: inhibition [2] 32% | inhibition [3] -2% | outcome [5] | outcome [6] | outcome [7] | outcome [8]

CN1CCC(C(=O)Nc2ccc(-c3ccc(-c4nc5ccccc5[nH]4)s3)cc2)CC1
active: growth inhibition [4] 99%
inactive: growth inhibition [1] 22% | inhibition [2] 30% | inhibition [3] 3% | outcome [5] | outcome [6] | outcome [7] | outcome [8]

Cc1cc(N)c2cc(NC(=O)c3cccc4ccccc34)ccc2n1
inactive: growth inhibition [1] 13% | inhibition [2] 18% | inhibition [3] 4% | outcome [5] | outcome [6] | outcome [7] | outcome [8]
active: growth inhibition [4] 98%

Cc1cc([N+](=O)[O-])ccc1N1CCN(CCCCNC(=O)c2ccc(NC(=O)c3ccc(Cl)cc3)cc2)CC1
inactive: growth inhibition [1] -1% | inhibition [2] 33% | inhibition [3] 2% | outcome [5] | outcome [6] | outcome [7] | outcome [8]
active: growth inhibition [4] 92%

c1cc2c3c(cccc3c1)NC(CCCCCCCCC1=Nc3cccc4cccc(c34)N1)=N2
inactive: growth inhibition [1] 6% | inhibition [2] 14% | inhibition [3] 0% | outcome [5] | outcome [6] | outcome [7] | outcome [8]
active: growth inhibition [4] 93%

COc1ccc(NC(=O)Nc2ccc(-c3ccccc3)cc2)cc1Cn1cnc(N2CCCNCC2)cc1=O
inactive: growth inhibition [1] 38% | inhibition [2] 24% | inhibition [3] 8% | outcome [5] | outcome [6] | outcome [7] | outcome [8]
active: growth inhibition [4] 101%
